# Earlier results in PubChem BioAssay AID977611.
# Out of some 3,900 compounds screened, about 3,900 (100%) were called active. Cut-off not given; nearly all actives show Kd up to about 4200 µM. The set was probably picked from earlier hits. Some of the results follow. Numbered stars: 1 amine (or outer) side, 2 acyl side, 3 side chain; on linkers, the order of the positions; unused ones are H or OH. Where a SMILES comes first, the peptide text is derived from it. Non-standard residues stand in square brackets, D forms with d. Square brackets hold non-standard residues; d marks the D form. Residues, ends and D or L forms follow the SMILES beside them. Peptide text beside a SMILES is read from it. [ ]: non-standard residue; d: D form. X1 = CNC(NC)NCCC[C@H](N[*:1])C(=O)[*:2]; Lys(Me3) = C[N+](C)(C)CCCC[C@H](N)C(=O)O; Orn(CH(NH2)2) = NC(N)NCCC[C@H](N)C(=O)O; Abu = CC[C@H](N)C(=O)O
# Experiment: PubChem AID 977611
# Settings: PDB protein-ligand complexes, literature Kd
compound,measurement,setting,value
O=C(O)CCc1ccc2c(c1)OCO2,Kd,"protein: INTEGRASE, PDB entry 4ahr",6500 µM (active)
same,Kd,"protein: Pantothenate synthetase (T2A, E77G mutation), PDB entry 4ef6",1200 µM (active)
O=C(O)c1ccc2c(c1)OCO2,Kd,"protein: Pantothenate synthetase (T2A, E77G mutation), PDB entry 4ddk",5100 µM (active)
O=C1NC(=[N+]2CCCC2)Cc2ccccc21,Kd,"protein: Caspase-6, PDB entry 4n7m",3.4 µM (active)
O=C(Nc1ccc(OC(F)(F)F)cc1)N(Cc1cccc(-c2nccs2)c1)C1CC1,Kd,"protein: High affinity nerve growth factor receptor TrkA, PDB entry 4pmp",0.4 µM (active)
CCc1c(C(=O)NC)[nH]c(C)c1C(C)=O,Kd,"protein: Bromodomain-containing protein 4, BRD4(1), PDB entry 4lzs",16 µM (active)
CCc1c(C(=O)Nc2cc(S(=O)(=O)N(CC)CC)ccc2O)[nH]c(C)c1C(C)=O,Kd,"protein: Bromodomain-containing protein 4, BRD4(1), PDB entry 4lyw",237 µM (active)
CC(C)C[C@H](NC(=O)[C@@H](NC(=O)[C@H](C)NC(=O)[C@H](Cc1ccc(O)cc1)NC(=O)[C@H](C)NC(=O)[C@@H]1CCCN1C(=O)[C@@H]1CCCN1C(=O)[C@@H]1CCCN1C(=O)[C@H](C)NC(=O)[C@@H](N)[C@@H](C)O)[C@@H](C)O)C(=O)NCC(=O)O (H-TAPPPAYATLG-OH),Kd,"protein: E3 ubiquitin-protein ligase NEDD4, PDB entry 2m3o",5 µM (active)
CC[C@H](C)[C@H](NC(=O)[C@H](C)NC(=O)[C@@H]1CCCN1C(=O)[C@@H](NC(=O)[C@@H](N)CC(=O)O)[C@@H](C)CC)C(=O)N[C@@H](Cc1ccc(O)cc1)C(=O)N[C@@H](CCCNC(N)N)C(=O)N[C@@H](Cc1ccc(O)cc1)C(=O)NCC(=O)N[C@@H](CC(C)C)C(=O)N[C@@H](CCC(=O)O)C(=O)NCC(=O)N[C@@H](CC(C)C)C(=O)N[C@@H](CC(C)C)C(=O)O (H-DIPAIY[Orn(CH(NH2)2)]YGLEGLL-OH),Kd,"protein: CELL DIVISION PROTEIN FTSA, PUTATIVE, PDB entry 4a2a",45 µM (active)
CC(C)C[C@H](NC(=O)[C@H](CCC(N)=O)NC(=O)CNC(=O)[C@H](CCC(N)=O)NC(=O)[C@@H]1CCCN1C(=O)[C@H](CC(C)C)NC(=O)[C@@H]1CCCN1C(=O)[C@H](CCC(=O)O)NC(=O)[C@@H]1CCCN1C(=O)[C@@H](N)CC(C)C)C(=O)N[C@H](C(=O)N[C@@H](C)C(=O)N[C@@H](Cc1ccc(O)cc1)C(=O)O)[C@@H](C)O,Kd,"protein: HLA class I histocompatibility antigen(HLA-B*3501), PDB entry 1zhk",35.2 µM (active)
same,Kd,"protein: HLA class I histocompatibility antigen(HLA-B*3508), PDB entry 1zhl",9.9 µM (active)
CC[C@H](C)[C@H](NC(=O)[C@H](CCC(=O)O)NC(=O)[C@@H](NC(=O)[C@H](CC(=O)O)NC(=O)CNC(=O)[C@H](Cc1ccc(O[P+](O)(O)O)cc1)NC(=O)[C@H](CC(=O)O)NC(=O)[C@H](CCC(=O)O)NC(=O)[C@@H]1CCCN1C(=O)[C@H](Cc1ccc(O)cc1)NC(=O)[C@@H]1CCCN1C(=O)[C@H](CC(N)=O)NC(=O)[C@@H](N)Cc1ccc(O)cc1)[C@@H](C)CC)C(=O)NCC(=O)O (H-YNPYPED[X1]GDIEIG-OH),Kd,"protein: insulin receptor subunit beta, PDB entry 3bu6",1.3 µM (active)
CC[C@H](NC(=O)[C@@H](NC(=O)[C@H](CC(C)C)NC(=O)[C@H](CC(=O)O)NC(=O)[C@H](CCC(N)=O)NC(=O)[C@H](CCC(=O)O)NC(=O)[C@@H](NC(=O)[C@@H]1CCCN1C(=O)[C@@H]1CCCN1C(=O)[C@@H](N)CC(C)C)[C@@H](C)O)[C@@H](C)O)C(=O)N[C@@H](CC(C)C)C(=O)N[C@@H](CC(C)C)C(=O)N[C@@H](C)C(=O)N[C@@H](CCC(=O)O)C(=O)O (H-LPPTEQDLT[Abu]LLAE-OH),Kd,"protein: nuclear coactivator 1 (NCoA-1) PAS-B domain, PDB entry 1oj5",0.8 µM (active)
H-QAQGPPYPTYPGY-OH,Kd,"protein: ESCRT and ALIX binding region (EABR), PDB entry 3e1r",1.5 µM (active)
H-DDDEDGYNPYTL-OH,Kd,"protein: CTD interacting domain of Protein NRD1, PDB entry 2mow",1.09 µM (active)
CNC(NC)NCCC[C@H](NC(=O)[C@H](C)N)C(=O)N[C@H](C(=O)N[C@@H](CCCC[N+](C)(C)C)C(=O)N[C@@H](CCC(N)=O)C(=O)N[C@H](C(=O)N[C@@H](C)C(=O)N[C@@H](C)C(=O)N[C@@H](C)C(N)=O)[C@@H](C)O)[C@@H](C)O (H-A[X1]T[Lys(Me3)]QTAAA-NH2),Kd,"protein: RAG2-PHD, PDB entry 2v87",25.1 µM (active)
C[C@H](N)C(=O)N[C@@H](CCCNC(N)N)C(=O)N[C@@H](CCCC[N+](C)(C)C)C(=O)N[C@@H](CO)C(=O)N[C@@H](C)C(=O)NCC(=O)N[C@@H](C)C(=O)N[C@@H](C)C=O (H-A[Orn(CH(NH2)2)][Lys(Me3)]SAGAA-aldehyde),Kd,"protein: Polycomb protein EED residues 77-441, PDB entry 3iiy",16 µM (active)
C[C@H](N)C(=O)N[C@@H](CCCN=C(N)N)C(=O)N[C@H](C(=O)N[C@@H](CCCC[N+](C)(C)C)C(=O)N[C@@H](CCC(N)=O)C(=O)N[C@H](C(=O)N[C@@H](C)C(=O)N[C@@H](CCCNC(N)=[N+](C)C)C(=O)N[C@@H](CCCCN)C(=O)O)[C@@H](C)O)[C@@H](C)O,Kd,"protein: human Spindlin1, PDB entry 4mzf",0.045 µM (active)
C[C@H](N)C(=O)N[C@@H](CCCN=C(N)N)C(=O)N[C@H](C(=O)N[C@@H](CCCC[N+](C)(C)C)C(=O)N[C@@H](CCC(N)=O)C(=O)N[C@H](C(=O)N[C@@H](C)C(=O)O)[C@@H](C)O)[C@@H](C)O (H-ART[Lys(Me3)]QTA-OH),Kd,"protein: human Spindlin1, PDB entry 4mzh",0.066 µM (active)
C[C@H](N)C(=O)N[C@@H](CCCNC(N)N)C(=O)N[C@H](C(=O)N[C@@H](CCCC[N+](C)(C)C)C(=O)N[C@@H](CCC(N)=O)C(=O)N[C@H](C(=O)N[C@@H](C)C(=O)O)[C@@H](C)O)[C@@H](C)O (H-A[Orn(CH(NH2)2)]T[Lys(Me3)]QTA-OH),Kd,"protein: Histone-lysine N-methyltransferase MLL5, PDB entry 4l58",21 µM (active)
same,Kd,"protein: Inhibitor of growth protein 5, PDB entry 3c6w",2.4 µM (active)
same,Kd,"protein: Jumonji domain-containing protein 2A, PDB entry 2gfa",10.4 µM (active)
C[C@H](N)C(=O)N[C@@H](CCCNC(N)N)C(=O)N[C@H](C(=O)N[C@@H](CCCC[N+](C)(C)C)C(=O)N[C@@H](CCC(N)=O)C(=O)N[C@H](C(=O)O)[C@@H](C)O)[C@@H](C)O (H-A[Orn(CH(NH2)2)]T[Lys(Me3)]QT-OH),Kd,"protein: bromodomain PHD finger transcription factor, PDB entry 2f6j",2.7 µM (active)
C[C@H](N)C(=O)N[C@@H](CCCNC(N)N)C(=O)N[C@@H](CCCC[N+](C)(C)C)C(=O)N[C@@H](CO)C(=O)N[C@@H](C)C(=O)O (H-A[Orn(CH(NH2)2)][Lys(Me3)]SA-OH),Kd,"protein: Polycomb protein EED residues 77-441, PDB entry 3iiw",36.4 µM (active)
